From PubChem BioAssay (NCI)
About 83,000 compounds went through this panel and 20% of them were active in at least one assay; those are over-represented in the sample as a whole.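 The endpoint reported here, percent growth, reads 100 for growth as untreated, 0 for no net growth and -100 for all cells dead.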 Unmarked numbers belong to inactive results. Calls of active or inactive are those of the source. How the source made its calls: active means growth percent below 10; inactive means the rest.

Key:
Experiment in all cases: NCI-60 one-dose screen, 48 h (100 = growth as untreated, 0 = no growth, -100 = all killed)
Conditions in all cases: 10 µM unless noted
SR leukemia = tested on: SR leukemia
RPMI-8226 leukemia = tested on: RPMI-8226 leukemia
OVCAR-8 ovarian = tested on: OVCAR-8 ovarian
OVCAR-5 ovarian = tested on: OVCAR-5 ovarian
OVCAR-4 ovarian = tested on: OVCAR-4 ovarian
SK-OV-3 ovarian = tested on: SK-OV-3 ovarian
IGROV1 ovarian = tested on: IGROV1 ovarian
OVCAR-3 ovarian = tested on: OVCAR-3 ovarian
NCI/ADR-RES ovarian = tested on: NCI/ADR-RES ovarian

Structure (SMILES)	growth (SR leukemia)	growth (RPMI-8226 leukemia)	growth (OVCAR-8 ovarian)	growth (OVCAR-5 ovarian)	growth (OVCAR-4 ovarian)	growth (SK-OV-3 ovarian)	growth (IGROV1 ovarian)	growth (OVCAR-3 ovarian)	growth (NCI/ADR-RES ovarian)
COc1cc2nccc(Oc3ccc(NC(=O)Nc4cc(C)on4)c(Cl)c3)c2cc1OC	4.19% (active)	21%	15.3%	20.2%	31.1%	-17.3% (active)	0.0648% (active)	35.1%	10.2%
Cn1ncc(Cl)c1-c1cc(C(=O)N[C@H](CN)Cc2ccc(F)c(F)c2)oc1Cl	-10.6% (active)	-5.77% (active)	-38.4% (active)	5.81% (active)	24.8%	-41.6% (active)	-23.8% (active)	18.2%	8.92% (active)
CCS(=O)(=O)N1CCN(c2ccc(Nc3ncc(C(N)=O)c(NC4CC4)n3)cc2)CC1	48.9%	62.2%	89%	86.7%	111%	80.7%	77.4%	90.2%	101%
Nc1nc(N)c2nc(-c3cccc(O)c3)c(-c3cccc(O)c3)nc2n1	82%	83.5%	77.2%	78.1%	93.8%	52.8%	42.1%	57.4%	89.5%
CC(=O)c1c(C)c2cnc(Nc3ccc(N4CCNCC4)cn3)nc2n(C2CCCC2)c1=O	-18.7% (active)	28.2%	52.3%	37.8%	62%	36.5%	27.2%	74.6%	72.4%
CC(=O)Oc1ccccc1C(=O)N=C1[Se]CCN1C(=O)c1ccccc1OC(C)=O	24%	12.1%	-12.1% (active)	-12.4% (active)	-2.68% (active)	-30.6% (active)	-15.1% (active)	-74.2% (active)	-6.15% (active)
Brc1ccc([I+]c2ccc(Br)cc2)cc1	3.44% (active)	7.72% (active)	11.6%	61%	22.3%	43.6%	26.2%	61.6%	98.9%
CC(=O)c1cnc2ccc(-c3cc(Cl)c(O)c(Cl)c3)nc2c1NC1CCC(CN(C)C)CC1 (configuration not stated)	-16% [2.5 µM] (active)	-24.3% [2.5 µM] (active)	-22.9% [2.5 µM] (active)	2.38% [2.5 µM] (active)	-9.08% [2.5 µM] (active)	-32.6% [2.5 µM] (active)	-17.3% [2.5 µM] (active)	2.02% [2.5 µM] (active)	-13.7% [2.5 µM] (active)
COc1ccc(F)c(F)c1C(=O)c1cnc(NC2CCN(S(C)(=O)=O)CC2)nc1N	2.64% (active)	0.261% (active)	7.37% (active)	12.6%	8.36% (active)	11.9%	10.2%	13.1%	1.6% (active)
Cc1cc2c(-c3nc4ccccn4c3NC34CC5CC(CC(C5)C3)C4)c(O)c(O)cc2c(O)c1-c1c(C)cc2c(-c3nc4ccccn4c3NC34CC5CC(CC(C5)C3)C4)c(O)c(O)cc2c1O	13.1%	24.4%	12.3%	29.3%	21.4%	-11.1% (active)	21.3%	27.6%	9.01% (active)
c1cn2cc(-c3ccc4cn[nH]c4c3)nc(Nc3ccc(N4CCOCC4)cc3)c2n1	50%	63.4%	20%	64.2%	3.99% (active)	21%	58.7%	71.9%	39.2%
COc1ccc2c(c1)cn1c3ccc(O)cc3nc(N)c21	3.65% (active)	25.4%	28.1%	38.3%	37.7%	5.03% (active)	17.4%	43%	-0.794% (active)
COc1cc(Nc2ncc(F)c(Nc3ccc4c(n3)NC(=O)C(C)(C)O4)n2)cc(OC)c1OC	38.5%	71.8%	67.3%	24.1%	73.8%	21.8%	-9.34% (active)	63.4%	59.1%
Cc1ccc(NC(=O)c2ccc(CN3CC[C@H](N(C)C)C3)c(C(F)(F)F)c2)cc1Nc1nccc(-c2cncnc2)n1	-7.54% (active)	-9.27% (active)	3.4% (active)	15.3%	-4.76% (active)	38.6%	0.261% (active)	-6.36% (active)	24.9%
COCC(=O)NC/C=C/c1ccc2ncnc(Nc3ccc(Oc4ccc(C)nc4)c(C)c3)c2c1	22.5%	50.6%	38.5%	21.6%	40.1%	-18.6% (active)	-8.37% (active)	63.3%	57.1%
COc1cc2c(Oc3ccc(NC(=O)C4(C(=O)Nc5ccc(F)cc5)CC4)cc3F)ccnc2cc1OCCCN1CCOCC1	-16.7% (active)	10.3%	26.8%	11.7%	32.1%	-13.8% (active)	-34.7% (active)	46.5%	9.62% (active)
C/C=C/C=N/NC(=S)Nc1ccccc1	83.4%	104%	96.5%	82.2%	94.1%	94.2%	93.6%	117%	99%
N#CCNC(=O)c1ccc(-c2ccnc(Nc3ccc(N4CCOCC4)cc3)n2)cc1	6.43% (active)	27.3%	24.1%	29%	65.8%	28.7%	10.7%	31.9%	62.7%
CS(=O)(=O)CCNCc1ccc(-c2ccc3ncnc(Nc4ccc(OCc5cccc(F)c5)c(Cl)c4)c3c2)o1	3.31% (active)	-15.4% (active)	-26.5% (active)	65.2%	-51.2% (active)	-6.37% (active)	9.76% (active)	-63.1% (active)	8.75% (active)
CCCCOc1nc2cc(Cl)ccc2cc1/C=C/c1cc(/C=C/c2cc3ccc(Cl)cc3nc2OCCCC)n(-c2ccccc2)n1	73%	111%	77.8%	107%	111%	51.5%	89.3%	103%	93.2%
CC[C@H](Nc1ncnc2nc[nH]c12)c1nc2cccc(F)c2c(=O)n1-c1ccccc1	72.8%	78.9%	60.6%	61.8%	95.7%	-4.44% (active)	8.8% (active)	48.7%	83%
Cn1ccnc1C(=O)/C=C/c1ccc(CC(=O)Nc2ccc(S(F)(F)(F)(F)F)cc2)cc1	0.968% (active)	-18.8% (active)	-14.1% (active)	-38.1% (active)	17.5%	18.4%	-17.5% (active)	6.7% (active)	7.59% (active)
CN1CCN(c2ccc(OC(F)(F)F)c(Nc3ncc4c(n3)-c3c(c(C(N)=O)nn3CCO)CC4)c2)CC1	4.81% (active)	32.7%	9.62% (active)	19.9%	71.5%	-3.27% (active)	25.1%	41%	12.9%
CN(C)C/C=C/C(=O)Nc1cc2c(Nc3ccc(F)c(Cl)c3)ncnc2cc1O[C@H]1CCOC1	-15.8% (active)	-20.3% (active)	-2.55% (active)	17%	20.1%	-15.1% (active)	-27.1% (active)	-14% (active)	5.68% (active)
Cc1nc(NC(=O)N2CCC[C@H]2C(N)=O)sc1-c1ccnc(C(C)(C)C(F)(F)F)c1	26.2%	48.7%	48.5%	36.5%	72%	-25.6% (active)	-23.5% (active)	39.1%	60.8%
Cc1c(NC(=O)OC[C@@H]2COCCN2)cn2ncnc(Nc3ccc4c(cnn4Cc4cccc(F)c4)c3)c12	-4.38% (active)	5.44% (active)	-4.01% (active)	7.38% (active)	24%	-9.89% (active)	-4.73% (active)	12.8%	19.8%
C[C@H](NC(=O)c1c(N)nn2cccnc12)c1cc2cccc(C#Cc3cnn(C)c3)c2c(=O)n1-c1ccccc1	3.42% (active)	4.95% (active)	28.1%	45.1%	31.1%	-1.83% (active)	-22.7% (active)	19.9%	31.1%
NC(=O)c1c(OCc2c(F)cc(Br)cc2F)nsc1NC(=O)NCCCCN1CCCC1	-34.4% (active)	-26.3% (active)	19.4%	-14.8% (active)	-41.6% (active)	52.2%	-32.4% (active)	-34.1% (active)	20.2%
